# From PubChem BioAssay
# Only some compounds are listed: those with a hit (about 3% of all), similar ones and a draw of the others.
# ClpP mod = qHTS Assay for Activators of ClpP | ATP-dependent Clp protease proteolytic subunit (Bacillus subtilis (strain 168)), P80244 | purified B. subtilis ClpP, FRET peptide cleavage, 20 min | Potency, µM (top dose mostly 57.5 µM), for inactives: at the top dose activity change, negative = active | hit rate 1.9% among 340,000; active means well fitted falling curve with a large enough effect; inconclusive means small, poorly fitted or top-dose-only effect; inactive means no such curve, though single readings can be large or run the other way; further: potency means the concentration at half of the fitted maximal effect; the source files actives as falling curves though it sought activators and does not explain the sign; nearly all actives have a fitted effect of over 65% in size
#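 FRET quenching reversal measured ClpP activation: 10 microg/mL B. subtilis ClpP at pH 8 with the FRET-FV decapeptide, read at 430 nm after 320 nm excitation. The 20-min minus 0-min signal was scaled between DMSO/no-enzyme wells and ADEP (5.8 microM final).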
# KCNH2 3.1 block = blocks the human KCNH2 3.1 channel isoform; U2OS KCNH2 3.1, thallium flux FluxOr; active compounds read low; activity change, % (tested at about 1.8 µM); hit rate 0.95% among 340,000; AID 720553;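 active means maximum activity change below -70%; inconclusive means maximum activity change from -70% to -50%; inactive means maximum activity change above -50%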;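 further: thallium influx rate constant from kinetic fluorescence after stimulation buffer; on the % scale 0 is the no-effect control and ±100 the full control effect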
#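 Thallium flux read-out: FluxOr dye with Red40 quencher in HBSS/HEPES, 45 min at RT. Rate constants from kinetic reads were normalized to positive and negative DMSO controls. Cells: U2OS virally expressing the 3.1 isoform.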
# hERG WT inh = blocks the wildtype human KCNH2 potassium channel; Q12809; U2OS, BacMam KCNH2, thallium flux FluxOr; active compounds read low; activity change, % at 1.84 µM; hit rate 0.37% among 340,000;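 active means maximum activity change below -70%; inconclusive means maximum activity change between -70% and -50%; inactive means maximum activity change above -50%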; further: on the % scale 0 is the no-effect control and ±100 the full control effect
#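 U2OS cells transduced with wild-type KCNH2 virus are loaded with FluxOr dye for 45 min, and thallium flux is measured in kinetic reads before and after stimulation buffer. Rate constants are normalized to DMSO controls.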
# 12-LOX inh = ALOX12 (human) lipoxygenase inhibition; Potency, µM (titrated, usually from 108 µM), inactives show at the highest dose activity change, negative = inhibition, most hits filed as inhibitors; AID 1671190; purified 12hLO, xylenol orange hydroperoxide absorbance; hit rate 1.1% among 580,000; P18054; active means well fitted inhibition curve with a large enough effect; inconclusive means small, poorly fitted or top-dose-only effect, or another doubt; inactive means no such curve, though single readings can be large or run the other way; further: potency means the concentration at half of the fitted maximal effect; on the % scale 0 is the no-effect control and ±100 the full control effect
# Target sequence (P18054 whole entry, looked up): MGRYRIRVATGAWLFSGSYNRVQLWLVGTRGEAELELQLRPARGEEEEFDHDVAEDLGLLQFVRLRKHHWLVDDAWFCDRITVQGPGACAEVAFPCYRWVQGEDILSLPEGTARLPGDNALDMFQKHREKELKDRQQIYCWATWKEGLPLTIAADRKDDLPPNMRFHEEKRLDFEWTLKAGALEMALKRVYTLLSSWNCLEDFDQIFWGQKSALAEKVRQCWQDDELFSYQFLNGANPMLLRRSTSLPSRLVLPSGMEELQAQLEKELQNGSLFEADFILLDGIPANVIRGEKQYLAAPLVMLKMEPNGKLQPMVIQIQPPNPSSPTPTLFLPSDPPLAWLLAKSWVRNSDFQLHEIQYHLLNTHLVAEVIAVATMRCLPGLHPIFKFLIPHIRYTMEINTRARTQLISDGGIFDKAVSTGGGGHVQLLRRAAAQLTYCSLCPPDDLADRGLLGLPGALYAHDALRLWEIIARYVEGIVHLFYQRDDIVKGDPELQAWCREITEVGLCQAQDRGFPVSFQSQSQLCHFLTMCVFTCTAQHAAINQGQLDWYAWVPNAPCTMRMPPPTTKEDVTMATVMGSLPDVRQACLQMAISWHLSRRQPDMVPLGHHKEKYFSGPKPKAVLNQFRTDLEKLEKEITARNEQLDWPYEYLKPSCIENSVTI
#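 Hydroperoxide product was detected by ferrous iron/xylenol orange as the 573 to 405 nm absorbance ratio. Arachidonic acid at 40 uM (final) was turned over for 30 min at room temperature by 150 nM human 12hLO, pH 7.0 Hepes buffer, after 15 min compound preincubation.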
# LDHA block = blocks human lactate dehydrogenase A; P00338; purified LDHA, NADH/diaphorase-resazurin fluorescence; active compounds read low; hit rate 0.15% among 480,000; AID 1347041; activity change, % (values are at about 110 or 230 µM); in the data active means activity change below about -30%; inconclusive means mostly about -25% to -30%;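 further: plate controls were DMSO wells for no effect and wells without enzyme for full effect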
#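 Human LDH5 at 2 nM final in Tris HCl pH 7.4 with 0.06 mM NADH and 0.2 mM pyruvate, reacted 5 minutes at room temperature. Remaining NADH coupled via diaphorase/resazurin; resorufin fluorescence read at 0 and 20 minutes, normalized to enzyme-free and DMSO wells.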
# BCR signal inh = inhibitors of chronic active B-cell receptor signaling. ABC-DLBCL IkBa-CBG/CBR reporter, luminescence ratio, 4 h. Potency, µM (highest dose often 46.1 µM), for inactives: at the top dose activity change, negative = inhibition, hits mostly inhibitors. hit rate 0.05% among 340,000. AID 493014; active means well fitted inhibition curve with a large enough effect in the signal ratio, with a control signal flat, not every such curve was filed as active; inconclusive means small, poorly fitted or top-dose-only effect, or effect the other way, or a change in a side signal; the % refers to the signal ratio;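 further: potency means the concentration at half of the fitted maximal effect; plate controls were basal doxycycline-induced cells for no effect and cells given 10 µM MG132 for full effect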
#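 Concentration-response series (up to 46 uM) were applied to TMD8 dual-reporter cells for 4 h at 37C with doxycycline. Green/red ratio, after filter-overlap correction, defined %Activity; red signal alone was normalised to basal cells and zero luminescence.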
# Starred values were filed as active, the others as inactive; ? = inconclusive; nt = no result given; ! = not active in a repeat; [ ] = dose if it differs, or a comment.
SMILES,ClpP mod,KCNH2 3.1 block,hERG WT inh,12-LOX inh,LDHA block,BCR signal inh
O=C(Nc1nc2ccccc2s1)c1cc(-c2ccccc2)nn1-c1ccccc1,28.2µM*,-4.7,1.5,2.5%,-8.1,-5.3%
Cc1ccc(NC(=O)Cn2nc(-c3ccco3)ccc2=O)cc1,nt,nt,nt,?,7.5,nt
COCCN1CC(Cc2ncccc2C(=O)N2CCCCC2)CC1=O (stereo not given),nt,nt,nt,12.5%,nt,nt
C=CCNCCOCCOc1ccccc1-c1ccccc1,0.0%,-17.5,3.6,?,-30.2*,?
CC(C)N1CC2CCC(C1)N2Cc1ccc(-c2ccsc2)cc1,nt,nt,nt,5.4%[6.33 µM],nt,nt
COC(=O)CCCC1=CC2=CC(=O)C(C)(OC(=O)C3CCCC3)C(=O)C2=CO1 (stereo not given),1.1%,14.9,16.4,nt,6.5,1.7%
CCOc1ccccc1-c1nc(-c2ccc(C)nc2OC)no1,28.2µM*,4.3,0.6,-20.1%,-4.7,?
CN1CCN(C(=O)Cn2c(-c3cccs3)cc3ccccc32)CC1,28.2µM*,nt,nt,-0.4%,0.2,nt
O=C(c1ccc(Cl)cc1)c1cnc(-c2ccccc2)s1,20µM*,5.5,3.7,-1.7%,-2.7,-5.4%
Cc1ccc(-n2cnc(=O)c3cccnc32)cc1,-0.3%,-3.7,27.6,0.0%,-8.6,-9.6%
COC1CN(c2cccc(F)c2)C12CCN(C(=O)C1CCCCC1)CC2 (stereo not given),nt,nt,nt,24.1%,nt,nt
C(=N\Nc1ccccc1)/c1cc(/C=N/Nc2ccccc2)cc(/C=N/Nc2ccccc2)c1,nt,nt,nt,-78.3%,-1.2,nt
Cc1cc(C)cc(NC(=S)NNC(=O)C(N)=O)c1,nt,nt,nt,-28.5%,1.4,nt
CCOc1ccc(NC(=O)Cc2coc3cc(C)c(C(C)C)cc23)cc1S(=O)(=O)N(C)C,nt,nt,nt,2.8%,-12.7,nt
O=C(NCCCN1CCc2ccccc2C1)Nc1ccc(Cl)cc1,-1.3%,-87.1*,-5.9,?,-5.1,?
O=C(NCCN1CCOCC1)c1cc(-c2ccc(F)cc2)nc2ccccc12,25.1µM*,2.4,4.7,-13.3%,-1.1,?
COCC1CN(C)CC12CCN(Cc1ccc(C#N)cc1)CC2 (stereo not given),nt,nt,nt,62.6%,nt,nt
CCN(Cc1cccs1)C(=O)NCc1cccc(F)c1,nt,nt,nt,17.7%,-3.9,nt
CSC1=NC(NCCCO)c2c(sc3c2CC(C)(C)OC3)N1 (stereo not given),11.2µM*,-2.0,0.9,-4.1%,0.6,-0.4%
CC(C)C[C@@H]1N[C@H](C(=O)NCc2ccccn2)Cc2c[nH]c3cccc1c23,nt,nt,nt,121.1%[176 µM],nt,nt
S=c1[nH]c2cc(Br)cnc2[nH]1,-10.0%,-9.4,19.7,39.8µM*,-5.9,13.3%
O=C(CC1CCCCC1)N1CCC2(CC1)NC(=O)N(c1ccccc1)N2,nt,nt,nt,7.08µM*,nt,nt
CC(=O)NC12CC3CC(C1)CC(C(=O)NC1CCCc4ccccc41)(C3)C2 (stereo not given),nt,nt,nt,-7.6%,5.8,nt
CNC(=O)c1ccc(CN(C)CC(=O)Nc2ccccc2C(=O)NC2CC2)cc1,-1.0%,-72.5*,6.4,0.1%,0.3,-0.3%
ONC(=Nc1ccc(Cl)cc1)c1ccc(Cl)cc1,-1.6%,-3.9,0.8,?,-4.8,?
SMILES,ClpP mod,KCNH2 3.1 block,hERG WT inh,12-LOX inh,LDHA block,BCR signal inh
COc1ccc(-c2nn(-c3ccccc3)cc2CO)cc1OC,11.2µM*,-6.1,-12.5,30.6%,-3.8,?
CNC(=S)N(CCc1c(C)[nH]c2ccc(C)cc12)Cc1cccnc1,1.2%,-3.5,-11.9,-26.9%,-3.2,-2.1%
N#CC1(NC(=O)COc2ccc3ccc(=O)oc3c2)CCCCC1,35.5µM*,-0.4,-0.5,-12.7%,-1.8,8.6%
COCc1ccc2c(c1)c(OC(C)(C)C(=O)NCC1CC1)nn2Cc1ccccc1,nt,nt,nt,12.6%[176 µM],nt,nt
CC(C)(C)c1ccc(/C=C/C(=O)Nc2nncs2)cc1,-0.9%,-82.7*,13.5,4.8%,-12.0,7.3%
Cc1ccc(-c2ccc(OCC(=O)Nc3ccc(C(=O)N(C)C)cc3)cc2)cc1,nt,nt,nt,-3.8%,1.4,nt
